Measured values taken from PubChem BioAssay (NCATS).
Records with an inconclusive call do not appear. Active and inactive are the calls of the source. Unless noted, calls come from the whole dose curve; as a rule, active = well fitted curve in the direction sought with a large enough effect; inconclusive = small, poorly fitted or top-dose-only effect, or another doubt; inactive = no such curve, though single readings can be large; an effect the other way counts as inactive or inconclusive.

How the values were obtained:
[1] = Cell Viability - BJ (AID 421; calls by dose curve;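 note: potency is the fitted concentration of half-maximal effect; cells exposed to compound for 40 hours at 37 °C before readout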); details: BJ fibroblast viability, qHTS
Summary of the method: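 Normal human BJ foreskin fibroblasts, 1500/well in complete medium, treated 40 hr at 37 °C. Cellular ATP by CellTiter-Glo luminescence; normalized to DMSO and 100 uM tamoxifen, AC50 from Hill fit.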

[2] = Cell Viability - HUV-EC-C (AID 542); details: HUV-EC-C endothelial cell viability, qHTS; series mostly up to 92.2 µM;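 note: cells exposed to compound for 40 hours; % is set by controls: 0 for no effect and ±100 for the full control effect; nearly all actives have a fitted effect of over 35% in size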
Summary of the method: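 Decrease in cellular ATP, quantified by luciferase luminescence, reflects toxicity in normal human vascular endothelial HUV-EC-C cells given compound for 40 hr in complete culture medium. Values are AC50s from concentration-response curves.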

[3] = Cellular Toxicity (caspase-3) HUV-EC-C (AID 656); details: HUV-EC-C cells, caspase-3 activation (apoptosis), vehicle = 0, 100 µM tamoxifen = 100%; series mostly up to 92.2 µM
Summary of the method: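 Read-out: luminescence proportional to caspase 3/7 activity, measured 20 min after adding Caspase-Glo 3/7 reagent. Cells (HUV-EC-C) had received compound for 16 hr at 37°C. Increases relative to DMSO and 100 uM tamoxifen gave concentration-response AC50 values.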

[4] = Cellular Toxicity (caspase-3) MRC-5 (AID 659); details: MRC-5 cells, luminescence, normalized: DMSO 0%, 10 µM staurosporine 100%; series mostly up to 91.7 µM
Summary of the method: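 Luminescence from caspase-cleaved aminoluciferin substrate (Caspase-Glo 3/7, 1 hr RT) reports caspase 3/7 activity in MRC-5 lung fibroblasts after 16 hr compound exposure. Normalized to DMSO basal and 10 uM staurosporine as 100%; AC50 from Hill fits.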

[5] = Cellular Toxicity (caspase-3) Mesangial (AID 660); details: mesangial cells, normalized: DMSO 0%, 100 µM tamoxifen 100%; series mostly up to 91.7 µM;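 note: cells exposed to compound for 16 h before the caspase read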
Summary of the method: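 Concentration-response qHTS: compound-induced rise in caspase 3/7 luminescence in human mesangial cells after 16 h, normalized to DMSO and 100 uM tamoxifen controls.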

[6] = Cellular Toxicity (caspase-3) SK-N-SH (AID 661); details: SK-N-SH caspase-3 activation, qHTS; series mostly up to 91.7 µM
Summary of the method: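 Caspase 3/7 activation is measured as a luminescence increase from aminoluciferin released by substrate cleavage in SK-N-SH cells after 16 hr compound treatment; values are AC50 from concentration-response curves.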

[7] = Cellular Toxicity (caspase-3) Hek293 (AID 664); details: HEK293 caspase-3 activation, DMSO = 0%, 100 µM tamoxifen = 100%; at 92.2 µM (top of the series);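 note: cells exposed to compound for 16 h at 37 °C before readout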
Summary of the method: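 Activation of caspase-3/7 is measured as increased luminescence from cleaved peptide-aminoluciferin substrate in HEK293 cells treated 16 hours at 37 °C. AC50 values come from Hill-equation fits of concentration-response data.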

[8] = Cellular Toxicity (caspase-3) NIH 3T3 (AID 666); details: NIH 3T3 caspase-3 activation, apoptosis/toxicity; series mostly up to 92.2 µM;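 note: caspase signal read after 16 h compound exposure; 0% = DMSO basal and 100% = 100 µM tamoxifen stimulation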
Summary of the method: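 Concentration-response qHTS in NIH 3T3 mouse fibroblasts scores caspase-3/7 activation as rising luminescence after 16 hr compound exposure. Signals are scaled between DMSO-only and 100 uM tamoxifen.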

[9] = MultiTox-Fluor Cytotoxicity Assay - LYMP1-001 - Dead Cells (AID 946); details: LYMP1-001 lymphoblastoid cells, dead-cell protease fluorescence; series mostly up to 92.2 µM;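 note: 0% = DMSO and 100% = tetraoctylammonium bromide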
Summary of the method: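 LYMP1-001 lymphoblastoid cells (2500/well) treated 16 h at 37 C. Dead-cell protease cleavage of bis-AAF-R110 read at Ex/Em 485/520. Normalized to DMSO and 15 uM tetraoctylammonium bromide; AC50 from Hill fits.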

[10] = Cell Viability - LYMP1-002 - Assay at 16 hr (AID 948); details: LYMP1-002 lymphoblastoid cell viability; series mostly up to 92.2 µM;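 note: 0% = DMSO alone and full effect = 92 µM tetraoctylammonium bromide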
Summary of the method: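 Acute cytotoxicity is scored as a concentration-dependent fall in intracellular ATP in a human lymphoblastoid line (LYMP1-002) after 16 hr compound exposure at 37 C, measured by luciferase luminescence.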

[11] = MultiTox-Fluor Cytotoxicity Assay - LYMP1-003 - Live Cells (AID 962); details: LYMP1-003 lymphoblastoid cells, MultiTox-Fluor live-cell protease fluorescence; series mostly up to 92.2 µM;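 note: 0% = DMSO only and full loss = 92 µM tetraoctylammonium bromide; cytotoxic hits lower the live-cell protease signal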
Summary of the method: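 Cells plated at 2500 per well and incubated 5 hr; compounds added and incubated 16 hr at 37 C; MultiTox-Fluor reagent added for 60 min at room temperature; fluorescence of liberated AFC measured at 405/510 nm.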

[12] = Cell Viability - LYMP2-003 (AID 965); details: LYMP2-003 lymphoblastoid cell viability; series mostly up to 92.2 µM;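 note: cells exposed to compounds for 24 h before reading; 0% = DMSO only and full effect = 92 µM tetraoctylammonium bromide; nearly all actives have a fitted effect of over 50% in size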
Summary of the method: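 Acute cytotoxicity is scored as a concentration-dependent drop in intracellular ATP, measured by luciferase luminescence in human lymphoblastoid cells treated for 24 hours at 37 C. AC50 values derive from Hill-equation modelling.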

[13] = Cell Viability - LYMP2-013 (AID 970); details: LYMP2-013 lymphoblastoid cells viability; series mostly up to 92.2 µM;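 note: cells exposed to compound for 24 h at 37 °C; 0% = DMSO only and full inhibition = tetraoctylammonium bromide control; nearly all actives have a fitted effect of over 55% in size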
Summary of the method: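 Acute toxicity was measured in human lymphoblastoid cells (2500/well) exposed to compound titrations for 24 hr, with ATP luminescence (CellTiter-Glo) as read-out and AC50 fitted by Hill equation.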

[14] = Cell Viability - LYMP2-015 (AID 971); details: LYMP2-015 lymphoblastoid cell viability; series mostly up to 92.2 µM;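 note: 0% = DMSO only and full effect = 92 µM tetraoctylammonium bromide; nearly all actives have a fitted effect of over 55% in size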
Summary of the method: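 Acute toxicity was scored as a concentration-dependent drop in intracellular ATP in lymphoblastoid cells after 24 hr compound exposure in complete medium. Detection used CellTiter-Glo luciferase luminescence.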

[15] = Cell Viability - LYMP2-017 (AID 972); details: LYMP2-017 lymphoblastoid cell viability; series mostly up to 92.2 µM;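 note: cells exposed to compound for 24 hours at 37 °C; % is set by controls: 0 for no effect and ±100 for the full control effect; nearly all actives have a fitted effect of over 55% in size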
Summary of the method: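 Steps: plate 2500 lymphoblastoid cells per well; incubate 5 hr at 37 C; add compound across a concentration series and incubate 24 hr at 37 C; add CellTiter-Glo and read luminescence after 30 min at room temperature; fit Hill curves for AC50.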

[16] = Cell Viability - LYMP2-007 (AID 979); details: LYMP2-007 lymphoblastoid cell viability; series mostly up to 92.2 µM;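 note: cells exposed to compound for 24 h before reading; 0% = DMSO only and the negative end = 92 µM tetraoctylammonium bromide; nearly all actives have a fitted effect of over 60% in size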
Summary of the method: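 Acute toxicity is scored as a concentration-dependent fall in intracellular ATP in human lymphoblastoid cells treated 24 hr at 37 C, measured by luciferase luminescence; Hill-equation modelling yields AC50.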

[17] = qHTS Assay for Identification of Small Molecule Inducers of Hypoxia Response (AID 2120; active = well fitted curve in the direction sought with a large enough effect in the signal ratio, with a control signal flat, not every such curve was filed as active; the % refers to the signal ratio; note: 0% is about no effect); details: hypoxia response reporter cells, beta-lactamase ratio readout; series mostly up to 104 µM
Summary of the method: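 Induction of beta-lactamase reporter activity was measured in CellSensor HRE-bla ME-180 cells after 17 h compound treatment at 37 degrees C, using CCF4 substrate and the 460nm/530nm emission ratio to derive AC50 values.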

[18] = target: Peroxisome proliferator-activated receptor alpha (Homo sapiens) (UniProt Q07869); assay: qHTS assay for small molecule agonists of the peroxisome proliferator-activated receptor alpha (PPARalpha) signaling pathway (AID 651778); details: PathHunter PPARalpha complementation, chemiluminescence, 6 h; stronger effect = higher value; note: % of control where 0% means no effect
Sequence of Peroxisome proliferator-activated receptor alpha (Homo sapiens) (Q07869 whole entry, looked up): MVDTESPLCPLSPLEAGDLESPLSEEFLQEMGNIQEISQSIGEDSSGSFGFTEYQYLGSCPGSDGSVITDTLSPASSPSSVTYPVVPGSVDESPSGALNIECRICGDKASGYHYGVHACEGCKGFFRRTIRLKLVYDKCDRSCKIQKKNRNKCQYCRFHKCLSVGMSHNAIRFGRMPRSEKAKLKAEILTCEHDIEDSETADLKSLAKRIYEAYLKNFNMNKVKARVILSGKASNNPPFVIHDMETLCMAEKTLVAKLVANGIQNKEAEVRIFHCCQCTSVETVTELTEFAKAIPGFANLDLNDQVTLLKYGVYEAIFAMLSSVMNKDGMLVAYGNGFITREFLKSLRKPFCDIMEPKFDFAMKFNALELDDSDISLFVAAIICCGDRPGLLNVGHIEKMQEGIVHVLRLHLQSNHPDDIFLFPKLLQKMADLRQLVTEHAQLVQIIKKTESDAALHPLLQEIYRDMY
Summary of the method: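 Cells plated at 2,000/well and held overnight at 37 C, 5% CO2, then compound added by pin tool for 6 hr; after PathHunter detection reagent and 60 min at room temperature, chemiluminescence from enzyme complementation was read.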

[19] = qHTS assay for small molecule agonists of the antioxidant response element (ARE) signaling pathway measured by Nrf2-dependant transcriptional activity - cell viability counter screen (AID 720653; active = well fitted curve in the direction sought with a large enough effect in the repeat runs; an effect the other way counts as inactive or inconclusive; note: % is set by controls: 0 for no effect and ±100 for the full control effect); details: ARE-bla HepG2 viability, CellTiter-Glo ATP luminescence, 16 h; stronger effect = lower value
Summary of the method: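 ARE-bla HepG2 cells (2,000/well) rested 5 hrs at 37C/5% CO2, then exposed to compounds in DMSO for 16 hrs. Viability was read in the same wells as intracellular ATP by luminescence, 30 min at room temperature after reagent addition.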

[20] = qHTS assay for cell viability of the p53RE-bla HCT-116 cell line (AID 743292); details: p53RE-bla HCT-116 viability, ATP luminescence, 16 h; series mostly up to 95 µM; note: % is set by controls: 0 for no effect and ±100 for the full control effect; nearly all actives have a fitted effect of over 55% in size
Summary of the method: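 ATP-based luminescence, 16 h compound exposure at 37 C, p53RE-bla HCT-116 cells at 4,000/well.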

FC(Cl)(Cl)Cl
inactive: Potency [1] > 92 µM | Potency [2] | outcome [3] | outcome [4] | outcome [5] | Potency [6] | caspase-3 activation [7] -1.27% | Potency [8] | outcome [9] | outcome [10] | outcome [11] | Potency [12] | Potency [13] | Potency [14] | Potency [15] | Potency [16] | Potency [17] | max response [18] -4.74% | max response [19] -4.09% | Potency [20]

CCC#N
inactive: Potency [1] > 92 µM | Potency [2] | outcome [3] | outcome [4] | outcome [5] | Potency [6] | caspase-3 activation [7] -0.76% | Potency [8] | outcome [9] | outcome [10] | outcome [11] | Potency [12] | Potency [13] | Potency [14] | Potency [15] | Potency [16] | Potency [17] | max response [18] -3.95% | max response [19] 13.6% | Potency [20]

CC(C)CON=O
inactive: Potency [1] > 92 µM | Potency [2] | outcome [3] | outcome [4] | outcome [5] | Potency [6] | caspase-3 activation [7] 0.719% | Potency [8] | outcome [9] | outcome [10] | outcome [11] | Potency [12] | Potency [13] | Potency [14] | Potency [15] | Potency [16] | Potency [17] | max response [18] -1.42% | max response [19] 3.18% | Potency [20]

Nn1cnnc1
inactive: Potency [1] > 92 µM | Potency [2] | outcome [3] | outcome [4] | outcome [5] | Potency [6] | caspase-3 activation [7] 0.966% | Potency [8] | outcome [9] | outcome [10] | outcome [11] | Potency [12] | Potency [13] | Potency [14] | Potency [15] | Potency [16] | Potency [17] | max response [18] -0.452% | max response [19] -3.98% | Potency [20]

CCCCCCCCCCCOC(=O)c1ccccc1C(=O)OCCCCCCCCCCC
inactive: Potency [1] > 92 µM | Potency [2] | outcome [3] | outcome [4] | outcome [5] | Potency [6] | Potency [8] | outcome [9] | outcome [10] | outcome [11] | Potency [12] | Potency [13] | Potency [14] | Potency [15] | Potency [16] | Potency [17] | max response [18] 0.22% | max response [19] 3.11% | Potency [20]

C[N+](=O)[O-]
inactive: Potency [1] > 92 µM | Potency [2] | outcome [3] | outcome [4] | outcome [5] | Potency [6] | caspase-3 activation [7] -0.684% | Potency [8] | outcome [9] | outcome [10] | outcome [11] | Potency [12] | Potency [13] | Potency [14] | Potency [15] | Potency [16] | Potency [17] | max response [18] -2.13% | max response [19] -1.82% | Potency [20]
